Publication PMC4552634, “A New Set of Chemical Starting Points with Plasmodium falciparum Transmission-Blocking Potential for Antimalarial Drug Discovery” (PLoS ONE, 2015)
Out of some 13,000 compounds screened, about 3,200 (25%) showed an effect of 50% or more. Some of the results follow.

Test system: P. falciparum stage V gametocytes
Set-up: BacTiter-Glo ATP luminescence viability of purified stage V gametocytes in 384-well plates, per cent inhibition versus DMSO
Conditions: 48 h, 5 µM; inhibitor

Point of comparison: CCN(CC)CCN(Cc1ccc(-c2ccc(C(F)(F)F)cc2)cc1)C(=O)Cn1c(CCc2cccc(F)c2F)nc(=O)c2ccc(C)cc21 [TCMDC-141086], “% Inhibition” value 74.83%. Against it:
- CCN(CC)C(=O)c1cnc(-c2ccccc2)nc1Oc1cccc(Cl)c1 [TCMDC-124780] — lower, 14.15%
- CCCCCCC(C)c1cc(O)c2c(c1)OC(=O)CC2(CC)c1ccccn1 (stereo not shown) [TCMDC-131681] — lower, -3.085%
- c1cc(CNC2Cc3ccc(-c4cccs4)cc3C2)cc(-n2ccnc2)c1 (stereo not shown) [TCMDC-134830] — lower, -2.028%
- CC(C)C[C@H](NC(=O)c1ccc(OCCN2CCOCC2)cc1)C(=O)NC(/C=N/N1CCCC1=O)C(C)C (stereo partly shown) [TCMDC-136276] — lower, 20.05%
- CCc1cccc(OCC2CCCN(c3ccc(C(=O)NC4CC4)cn3)C2)c1 (stereo not shown) [TCMDC-134039] — lower, 7.857%
- CCN(CC)CCN(Cc1ccc(-c2ccc(C(F)(F)F)cc2)cc1)C(=O)Cn1c(CCc2ccc(F)cc2)nc(=O)c2sccc21 [TCMDC-140779] — higher, 90.56%
- CCN(CC)CCN(Cc1ccc(-c2ccc(C(F)(F)F)cc2)cc1)C(=O)Cn1c(CCc2cccc(F)c2F)nc(=O)c2cc(C)ccc21 [TCMDC-141014] — lower, 48.99%
- CCN(CC)CCN(Cc1ccc(-c2ccc(C(F)(F)F)cc2)cc1)C(=O)Cn1c(SCc2ccc(F)cc2)nc(=O)c2sccc21 [TCMDC-140572] — higher, 78.9%
- CCN(CC)CCN(Cc1ccc(-c2ccc(C(F)(F)F)cc2)nc1)C(=O)Cn1c(SCc2ccc(F)cc2)nc(=O)c2sccc21 [TCMDC-140573] — lower, 27.02%
- CCN(CC)CCN(Cc1ccc(-c2ccc(C(F)(F)F)cc2)cc1)C(=O)Cn1c(SCc2ccc(F)cc2)nc(=O)c2ccccc21 [TCMDC-140983] — higher, 87.16%
- Cc1cccc(C)c1C1CCN(C2CCC(NC(=O)/C=C/c3ccccc3)CC2)CC1 (stereo not shown) [TCMDC-132879] — lower, -22.62%
- C=CC12CCN(CC1)C(C(O)c1ccnc3ccc(OC)cc13)C2 (stereo not shown) [TCMDC-124047] — lower, -22.19%
- O=C(Nc1ccc(F)c(F)c1)c1ccc(CN2CCCN(Cc3cccc(O)c3)CC2)cc1 [TCMDC-136390] — lower, -4.727%
- CC(=O)Nc1ncc(C(=O)Nc2cccc(-c3cccc(-c4nc5ccc(C(F)(F)F)cc5[nH]4)c3)c2)s1 [TCMDC-136918] — lower, 17.49%
- CCc1sc(N2CCN(C)CC2)nc1C(=O)Nc1ccc(F)cc1C(F)(F)F [TCMDC-134298] — lower, 16.91%
- CCN(CC)CCN(Cc1ccc(-c2ccc(C(F)(F)F)cc2)cc1)C(=O)Cn1c(CCc2cccc(F)c2F)nc(=O)c2sccc21 [TCMDC-140937] — higher, 80.29%
- Cc1noc(NC(=O)c2sc3ccccc3c2O)c1C [TCMDC-124523] — lower, 7.208%
- O=C(CNC(=O)c1ccc(O)cc1)Nc1ccc(-c2cccc(-c3nc4ccc(C(F)(F)F)cc4[nH]3)c2)cc1 [TCMDC-136817] — lower, -15.92%
- COc1cc(O)c2c(=O)c(OC)c(-c3cccc(Cl)c3OCC(=O)O)oc2c1OC [TCMDC-131682] — lower, 2.376%
- N=C(N)c1ccc(NCc2cccc(C(=O)O)c2)cc1 [TCMDC-136136] — lower, -78.43%
- O=C(O)c1ccc(-c2c[nH]c3ncc(-c4ccc(Cl)cc4)cc23)cc1 [TCMDC-135860] — lower, 22.96%
- CS(=O)(=O)Nc1cccc(-c2cnc3[nH]cc(-c4ccc(CN)cc4)c3c2)c1 [TCMDC-136218] — lower, 33.32%
- CCS(=O)(=O)c1ccc(-c2cnc3[nH]cc(-c4ccc(N)cc4)c3c2)cc1 [TCMDC-132582] — higher, 93.29%
- CS(=O)(=O)c1cccc(-c2cnc3[nH]cc(-c4cccc(CCN)c4)c3c2)c1 [TCMDC-136307] — higher, 108.4%
- CS(=O)(=O)Nc1cccc(-c2cnc3[nH]cc(-c4ccc(CCC(=O)O)cc4)c3c2)c1 [TCMDC-136222] — lower, -32.54%
- CS(=O)(=O)Nc1cccc(-c2cnc3[nH]cc(-c4ccc(C(=O)O)c(F)c4)c3c2)c1 [TCMDC-136221] — higher, 80.96%
- NCCNC(=O)c1ccc(-c2cnc3[nH]cc(-c4ccc(C(N)=O)cc4)c3c2)cc1 [TCMDC-132359] — lower, 74.46%
- CS(=O)(=O)c1cccc(-c2cnc3[nH]cc(-c4ccc(CCC(=O)O)cc4)c3c2)c1 [TCMDC-136223] — lower, 14.42%
- CS(=O)(=O)Nc1cccc(-c2cnc3[nH]cc(-c4ccc(C(=O)O)cc4)c3c2)c1 [TCMDC-136215] — lower, -36.34%
- CS(=O)(=O)Nc1cccc(-c2cnc3[nH]cc(-c4cccc(CN)c4)c3c2)c1 [TCMDC-136219] — lower, 26.05%
- NCCC(=O)Nc1ccc(-c2cnc3[nH]cc(-c4ccc(C(=O)O)cc4)c3c2)cn1 [TCMDC-136494] — lower, 31.68%
- CS(=O)(=O)Nc1ccc(-c2cnc3[nH]cc(-c4ccc(C(=O)O)cc4)c3c2)cc1 [TCMDC-136306] — lower, 30.86%
- CCOC(=O)C(C(=O)OCC)c1nc(C)ns1 [TCMDC-131370] — lower, 6.156%
- O=C(Nc1ccc2c(c1)CCC2)c1ccc(N2CCN(c3ccncc3)CC2)cc1 [TCMDC-135127] — lower, 32.87%
- CC(C)/C(=C(/F)CN1C(=O)C(NC(=O)c2cc3ccccc3[nH]2)C(=O)N(c2ccccc2)c2ccccc21)c1ccccc1 (stereo not shown) [TCMDC-131897] — lower, 34.22%
- O=C(Nc1ccc(N2CCCN(Cc3cccc(F)c3)CC2)cc1)c1cccs1 [TCMDC-135012] — lower, -8.127%
- CCc1nc(N)nc(N)c1-c1ccc(F)c(F)c1 [TCMDC-137370] — lower, 12.31%
- COc1ccccc1-c1sccc1C(=O)NC1(c2cc(Cl)cc(Cl)c2)CCCC1 [TCMDC-136461] — lower, -44%
- COc1ccc(Cl)cc1-c1nc(C(=O)NCCN2CCCCC2)c(C)s1 [TCMDC-133714] — lower, 60.47%
- CCOc1cc(C(=O)NCCN2CCCCC2)ccc1-c1nc2ccc(Cl)cc2[nH]1 [TCMDC-140913] — lower, 5.667%
- COc1ccc(Cl)cc1-c1nc(C(=O)NCCN2CCCCC2)c(C(C)C)s1 [TCMDC-133715] — lower, 16.92%
- COc1ccc(Cl)cc1N1CCN(CCCNC(=O)c2ccc(-c3nc4cc(Cl)c(C)cc4[nH]3)s2)CC1 [TCMDC-140032] — lower, 3.429%
- CCc1sc(N2CCN(C)CC2)nc1C(=O)NCCc1ccc(Cl)c(Cl)c1 [TCMDC-134296] — lower, 25.24%
- CCc1sc(-c2cc(Cl)ccc2OC)nc1C(=O)NCCN1CCCCC1 [TCMDC-133716] — lower, 70.94%
- Cc1ccccc1N1CCN(c2ccc(C(=O)NC(C)C)cn2)CC1 [TCMDC-134577] — lower, -17.52%
- CCOC(=O)c1cnc2c(C(F)(F)F)cccc2c1Nc1ccc(O)cc1 [TCMDC-125649] — lower, -55.53%
- COc1ccc2nccc([C@@H](O)CN3CCC(NC(=O)/C=C/c4cc([N+](=O)[O-])ccc4OC)CC3)c2c1 [TCMDC-141044] — lower, -26.66%
- N#CN1CC[C@@H](NS(=O)(=O)Cc2ccc(Cl)c(Cl)c2)C1 [TCMDC-133787] — lower, 27.55%
- CCCCCCOc1ccc(C(=O)NCCCC2CCN(CCCCCNC(=O)C=Cc3ccc(Cl)c(Cl)c3)CC2)cc1 [TCMDC-139575] — lower, 7.423%
- O=C(/C=C/c1ccc(Cl)c(Cl)c1)NCCCCCN1CCC(NC(=O)Nc2ccc3c(c2)OCO3)CC1 [TCMDC-135718] — lower, -35.92%
- O=C(C=Cc1ccc(Cl)c(Cl)c1)NCCCCCN1CCC(CCNC(=O)c2ccc3c(c2)OCO3)CC1 [TCMDC-139568] — higher, 96.26%
- CCCCCCOc1ccc(C(=O)NCCC2CCN(CCCCCNC(=O)C=Cc3ccc(Cl)c(Cl)c3)CC2)cc1 [TCMDC-139569] — lower, 13.58%
- CCCCCCOc1ccc(C(=O)NCCCC2CCCN(CCCCCNC(=O)C=Cc3ccc(Cl)c(Cl)c3)C2)cc1 (stereo not shown) [TCMDC-139581] — lower, 50.48%
- O=C(/C=C/c1ccc(Cl)c(Cl)c1)NCCCCCN1CC[C@H](NC(=O)c2ccc3c(c2)OCO3)C1 [TCMDC-139563] — lower, 17.23%
- O=C(C=Cc1ccc(Cl)c(Cl)c1)NCCCCCN1CCC(CCCNC(=O)c2ccc3c(c2)OCO3)CC1 [TCMDC-139574] — lower, 21.18%
- O=C(/C=C/c1ccc(Cl)c(Cl)c1)NCCCCCN1CCC(C(=O)Nc2ccc3c(c2)OCO3)CC1 [TCMDC-136127] — lower, -2.985%
- O=C(C=Cc1ccc(Cl)c(Cl)c1)NCCCCCN1CCCC(CCCNC(=O)c2ccc3c(c2)OCO3)C1 (stereo not shown) [TCMDC-139580] — higher, 81.7%
- Cc1ccc(NC(=O)N2CCCN(CCCCCNC(=O)/C=C/c3ccc(Cl)c(Cl)c3)CC2)cc1 [TCMDC-135744] — lower, -49.55%
- N#Cc1cc(C(=O)c2cc(Br)ccc2O)cn(-c2cc(Cl)cc(Cl)c2)c1=O [TCMDC-125187] — lower, -21.05%
- O=[N+]([O-])c1cccc(CNCC2CCC(CNCc3cccc([N+](=O)[O-])c3)CC2)c1 (stereo not shown) [TCMDC-141176] — lower, 8.201%
- COc1ccc(OC)c(CC2c3ccc(Br)c(O)c3CCN2C)c1 (stereo not shown) [TCMDC-137439] — lower, 12.74%
- CN1CCN(c2cc3c(cc2Cl)CCN3C(=O)Cc2ccc(NC(=O)Nc3cccc4ccccc34)cc2)CC1 [TCMDC-139472] — lower, -2.627%
- Cn1ccnc1CNC(=O)c1ccc(-c2cccc(-c3nc4cc(C(F)(F)F)ccc4[nH]3)c2)cc1 [TCMDC-132357] — lower, 7.087%
